Laboratory results taken from the supplement of paper PMC10849652.
Of roughly 7,900 targets only a part is listed; those with a hit were picked by preference. About 0.6% of all pairs of compound and target were hits.

Columns and labels:
Test in all cases: log2 fold change, soluble protein after heating vs DMSO (PISA); higher = thermal stabilisation; K562 cells, 10 uM, 30 min; active = over 0.2 and 3.5 SD of the protein, either way, in both replicates (recomputed)
[1] = compound: C1=CC=C(C=C1)[C@H](COC2=CC3=C(C=C2)NC(=O)N3)NC(=O)C4=CC=CN(C4=O)CC5=CC(=C(C=C5)F)F
Method in brief: (§1)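 K562 cells at 2×10^6 cells/mL were exposed to 10 μM compound for 30 min, then aliquots were heated for 3 min across 48°C-58°C, pooled, and extracted in PBS containing 0.5% NP-40 at 4°C. The supernatant after 21,000xg for 90 min was taken as soluble protein and measured by TMTpro 16plex LC-MS/MS with channel sums equalised. Thermal stability is reported relative to control samples, with values from duplicates. Fold changes are given on a log2 scale.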

[2] = compound: CC1=C(SC2=C1C(=N[C@H](C3=NN=C(N32)C)CC(=O)N)C4=CC=C(C=C4)Cl)C
Method in brief: as §1

[3] = compound: CC1=C2C(=CC=C1)N=C(N(C2=O)C3=CC=CC=C3C)CN4C=NC5=C(N=CN=C54)N
Method in brief: as §1

[4] = compound: Cc1sc2c(c1C)C(c1ccc(Cl)cc1)=N[C@@H](CC(=O)OC(C)(C)C)c1nnc(C)n1-2
Method in brief: as §1

[5] = compound: c1ccc([C@@H]2C[C@H]2NC2CCNCC2)cc1
Method in brief: as §1

Measured: log2 fold change

TNNC2 (UniProt P02585)
UniProt P02585, sequence (P02585 whole entry, looked up): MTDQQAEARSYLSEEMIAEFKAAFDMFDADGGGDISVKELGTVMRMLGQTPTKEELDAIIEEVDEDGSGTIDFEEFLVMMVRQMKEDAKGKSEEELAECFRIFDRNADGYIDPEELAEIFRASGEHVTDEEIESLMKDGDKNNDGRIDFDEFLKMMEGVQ
inactive: [1] 0.043 | [2] 0.004 | [3] 0.06 | [4] -0.624 | [5] 0.031

TUBA4A (UniProt C9JJQ8)
inactive: [1] -0.081 | [2] 0.036 | [3] 0 | [4] -0.011 | [5] 0.229

TRAPPC8 (UniProt Q9Y2L5)
UniProt Q9Y2L5, sequence (Q9Y2L5 whole entry, looked up): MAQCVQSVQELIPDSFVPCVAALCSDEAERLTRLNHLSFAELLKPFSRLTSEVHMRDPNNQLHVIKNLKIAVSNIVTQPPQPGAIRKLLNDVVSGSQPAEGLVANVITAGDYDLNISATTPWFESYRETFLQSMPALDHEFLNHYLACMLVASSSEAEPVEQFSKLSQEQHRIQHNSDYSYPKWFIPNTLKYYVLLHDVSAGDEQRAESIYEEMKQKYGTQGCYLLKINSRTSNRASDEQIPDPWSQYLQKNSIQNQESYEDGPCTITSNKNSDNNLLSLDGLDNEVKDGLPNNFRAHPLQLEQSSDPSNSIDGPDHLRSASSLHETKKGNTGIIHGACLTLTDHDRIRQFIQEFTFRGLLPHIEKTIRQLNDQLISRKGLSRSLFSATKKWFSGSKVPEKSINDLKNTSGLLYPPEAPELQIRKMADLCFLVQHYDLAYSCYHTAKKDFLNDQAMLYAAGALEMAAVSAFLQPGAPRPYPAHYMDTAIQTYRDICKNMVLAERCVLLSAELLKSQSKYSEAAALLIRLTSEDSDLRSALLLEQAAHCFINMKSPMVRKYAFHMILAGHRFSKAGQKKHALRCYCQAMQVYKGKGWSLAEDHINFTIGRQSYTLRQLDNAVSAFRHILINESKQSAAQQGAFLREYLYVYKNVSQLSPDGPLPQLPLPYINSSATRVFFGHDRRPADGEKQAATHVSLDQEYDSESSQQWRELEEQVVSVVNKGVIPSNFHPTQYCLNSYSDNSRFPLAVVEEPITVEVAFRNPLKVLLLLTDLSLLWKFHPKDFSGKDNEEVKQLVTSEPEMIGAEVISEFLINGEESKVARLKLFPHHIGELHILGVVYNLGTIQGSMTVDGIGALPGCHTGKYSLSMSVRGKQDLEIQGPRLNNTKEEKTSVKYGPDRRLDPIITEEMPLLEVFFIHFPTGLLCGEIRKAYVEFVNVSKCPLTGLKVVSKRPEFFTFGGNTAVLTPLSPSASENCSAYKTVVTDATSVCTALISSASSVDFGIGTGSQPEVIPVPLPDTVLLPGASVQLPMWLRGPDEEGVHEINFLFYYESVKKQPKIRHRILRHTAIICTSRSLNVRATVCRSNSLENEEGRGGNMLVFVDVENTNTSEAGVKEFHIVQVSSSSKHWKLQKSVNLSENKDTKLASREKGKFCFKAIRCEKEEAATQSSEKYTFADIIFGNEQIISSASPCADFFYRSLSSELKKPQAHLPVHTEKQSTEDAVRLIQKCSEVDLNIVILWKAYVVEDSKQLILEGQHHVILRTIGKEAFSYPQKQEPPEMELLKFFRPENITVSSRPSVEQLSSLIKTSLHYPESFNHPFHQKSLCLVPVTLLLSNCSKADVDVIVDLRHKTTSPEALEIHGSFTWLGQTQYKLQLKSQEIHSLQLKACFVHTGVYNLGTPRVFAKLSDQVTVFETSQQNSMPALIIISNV
inactive: [1] -0.01 | [2] 0.05 | [3] 0.046 | [4] 0.012 | [5] -0.018

TSEN2 (UniProt Q8NCE0)
UniProt Q8NCE0, sequence (Q8NCE0 whole entry, looked up): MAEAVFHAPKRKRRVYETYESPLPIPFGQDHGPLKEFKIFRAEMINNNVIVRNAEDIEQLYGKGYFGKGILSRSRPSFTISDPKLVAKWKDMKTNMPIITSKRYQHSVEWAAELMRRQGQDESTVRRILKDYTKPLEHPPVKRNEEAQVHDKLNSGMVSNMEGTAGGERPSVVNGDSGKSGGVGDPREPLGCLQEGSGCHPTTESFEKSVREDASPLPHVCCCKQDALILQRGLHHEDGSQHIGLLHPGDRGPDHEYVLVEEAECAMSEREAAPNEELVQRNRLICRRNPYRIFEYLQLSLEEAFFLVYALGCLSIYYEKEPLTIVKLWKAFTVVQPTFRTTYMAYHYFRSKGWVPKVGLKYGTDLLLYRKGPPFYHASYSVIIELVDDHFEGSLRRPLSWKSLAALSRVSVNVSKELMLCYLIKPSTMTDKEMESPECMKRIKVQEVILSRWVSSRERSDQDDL
inactive: [1] -0.05 | [2] 0 | [3] 0.044 | [4] -0.027 | [5] 0.03

TMEM87B (UniProt Q96K49)
UniProt Q96K49, sequence (Q96K49 whole entry, looked up): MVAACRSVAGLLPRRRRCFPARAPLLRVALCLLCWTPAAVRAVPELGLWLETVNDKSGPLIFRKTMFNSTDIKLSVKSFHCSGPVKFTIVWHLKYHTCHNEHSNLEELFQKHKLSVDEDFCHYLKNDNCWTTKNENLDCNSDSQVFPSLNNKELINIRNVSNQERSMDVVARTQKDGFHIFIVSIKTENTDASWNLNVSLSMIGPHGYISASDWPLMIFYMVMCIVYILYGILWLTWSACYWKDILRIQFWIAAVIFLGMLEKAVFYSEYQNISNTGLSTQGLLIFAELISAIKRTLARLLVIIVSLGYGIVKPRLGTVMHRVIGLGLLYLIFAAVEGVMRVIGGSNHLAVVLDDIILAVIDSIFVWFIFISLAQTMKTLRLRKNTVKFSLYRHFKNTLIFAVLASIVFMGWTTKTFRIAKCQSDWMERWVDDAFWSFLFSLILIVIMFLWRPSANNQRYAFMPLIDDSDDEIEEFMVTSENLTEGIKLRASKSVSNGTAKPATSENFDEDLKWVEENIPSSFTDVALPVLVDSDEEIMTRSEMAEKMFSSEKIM
inactive: [1] 0.04 | [2] 0.083 | [3] -0.031 | [4] -0.036 | [5] 0.012

TRAPPC11 (UniProt Q7Z392)
UniProt Q7Z392, sequence (Q7Z392 whole entry, looked up): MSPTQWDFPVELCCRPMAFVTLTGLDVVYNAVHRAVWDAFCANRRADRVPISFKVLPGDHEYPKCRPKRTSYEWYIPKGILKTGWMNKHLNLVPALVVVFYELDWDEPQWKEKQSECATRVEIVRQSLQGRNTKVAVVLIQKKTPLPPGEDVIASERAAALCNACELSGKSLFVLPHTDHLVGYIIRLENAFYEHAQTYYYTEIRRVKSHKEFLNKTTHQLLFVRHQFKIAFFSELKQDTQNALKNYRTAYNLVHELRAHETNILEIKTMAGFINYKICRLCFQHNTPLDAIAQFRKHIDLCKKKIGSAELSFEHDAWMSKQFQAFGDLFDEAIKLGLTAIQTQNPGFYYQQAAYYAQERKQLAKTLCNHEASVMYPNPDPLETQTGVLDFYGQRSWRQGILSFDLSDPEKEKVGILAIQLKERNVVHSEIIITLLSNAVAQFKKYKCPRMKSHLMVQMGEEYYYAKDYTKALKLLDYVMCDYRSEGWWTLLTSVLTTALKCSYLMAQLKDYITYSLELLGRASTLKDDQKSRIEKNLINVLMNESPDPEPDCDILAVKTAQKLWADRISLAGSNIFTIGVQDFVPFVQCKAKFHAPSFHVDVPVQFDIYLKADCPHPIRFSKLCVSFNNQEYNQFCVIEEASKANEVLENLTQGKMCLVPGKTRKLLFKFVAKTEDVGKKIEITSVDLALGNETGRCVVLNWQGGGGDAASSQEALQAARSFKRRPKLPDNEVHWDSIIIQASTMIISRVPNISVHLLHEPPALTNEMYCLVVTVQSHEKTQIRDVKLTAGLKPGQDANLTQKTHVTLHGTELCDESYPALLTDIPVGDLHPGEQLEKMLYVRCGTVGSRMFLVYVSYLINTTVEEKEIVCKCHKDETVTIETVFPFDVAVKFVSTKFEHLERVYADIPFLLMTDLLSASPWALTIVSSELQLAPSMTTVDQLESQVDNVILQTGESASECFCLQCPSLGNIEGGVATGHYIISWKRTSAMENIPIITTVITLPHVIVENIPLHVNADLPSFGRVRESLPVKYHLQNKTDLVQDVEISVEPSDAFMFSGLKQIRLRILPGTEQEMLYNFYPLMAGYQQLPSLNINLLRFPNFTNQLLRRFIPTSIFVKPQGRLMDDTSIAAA
inactive: [1] 0.004 | [2] 0.117 | [3] 0.077 | [4] -0.031 | [5] 0.027

TOP2A isoform 4 (UniProt P11388)
inactive: [1] 0.157 | [2] -0.322 | [3] -0.703 | [4] 0.252 | [5] 0.002

XRCC6 (UniProt P12956)
inactive: [1] -0.04 | [2] 0.044 | [3] 0.114 | [4] -0.022 | [5] -0.003

VPS16 (UniProt Q9H269)
inactive: [1] -0.188 | [2] 0.048 | [3] 0.106 | [4] -0.021 | [5] -0.038

XRCC5 (UniProt P13010)
UniProt P13010, sequence (P13010 whole entry, looked up): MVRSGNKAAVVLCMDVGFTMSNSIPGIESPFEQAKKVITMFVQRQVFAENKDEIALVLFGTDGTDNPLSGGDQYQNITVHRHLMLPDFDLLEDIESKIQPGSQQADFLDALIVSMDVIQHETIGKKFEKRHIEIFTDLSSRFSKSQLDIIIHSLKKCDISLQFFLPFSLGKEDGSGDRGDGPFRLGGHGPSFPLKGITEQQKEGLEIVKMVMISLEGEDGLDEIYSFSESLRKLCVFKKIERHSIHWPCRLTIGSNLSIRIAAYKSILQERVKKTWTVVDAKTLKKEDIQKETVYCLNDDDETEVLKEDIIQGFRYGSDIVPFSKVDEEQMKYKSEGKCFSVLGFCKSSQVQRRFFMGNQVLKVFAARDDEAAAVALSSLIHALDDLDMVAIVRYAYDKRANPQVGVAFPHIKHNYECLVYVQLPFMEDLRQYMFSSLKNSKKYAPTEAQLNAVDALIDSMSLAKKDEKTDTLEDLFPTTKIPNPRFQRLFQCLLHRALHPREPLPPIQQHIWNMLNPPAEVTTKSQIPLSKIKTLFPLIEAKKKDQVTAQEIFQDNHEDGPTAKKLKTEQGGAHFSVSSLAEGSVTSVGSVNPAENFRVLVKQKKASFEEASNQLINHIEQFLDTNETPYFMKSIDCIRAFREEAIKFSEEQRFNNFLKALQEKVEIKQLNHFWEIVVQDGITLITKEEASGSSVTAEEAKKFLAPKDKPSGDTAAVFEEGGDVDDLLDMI
inactive: [1] -0.136 | [2] -0.019 | [3] 0.095 | [4] 0 | [5] -0.003

XPOT (UniProt O43592)
inactive: [1] -0.028 | [2] 0.06 | [3] 0.083 | [4] -0.002 | [5] -0.001

U2AF2 (UniProt P26368)
UniProt P26368, sequence (P26368 whole entry, looked up): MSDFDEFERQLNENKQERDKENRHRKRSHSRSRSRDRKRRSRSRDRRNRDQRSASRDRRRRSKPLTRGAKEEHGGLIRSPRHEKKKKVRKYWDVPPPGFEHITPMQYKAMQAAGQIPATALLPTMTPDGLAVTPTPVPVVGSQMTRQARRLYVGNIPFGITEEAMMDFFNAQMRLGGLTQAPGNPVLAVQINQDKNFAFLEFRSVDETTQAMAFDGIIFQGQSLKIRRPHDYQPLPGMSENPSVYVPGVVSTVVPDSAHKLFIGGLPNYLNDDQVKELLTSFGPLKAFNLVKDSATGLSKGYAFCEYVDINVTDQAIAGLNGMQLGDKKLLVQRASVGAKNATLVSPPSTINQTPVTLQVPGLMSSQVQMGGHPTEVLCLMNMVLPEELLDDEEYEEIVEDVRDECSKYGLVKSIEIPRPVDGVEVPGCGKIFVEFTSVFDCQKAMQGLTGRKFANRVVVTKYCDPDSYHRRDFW
inactive: [1] -0.004 | [2] 0.057 | [3] 0.045 | [4] 0.044 | [5] 0.005
